Results taken from the supplement of paper PMC6555819.

Columns and labels:
Assay in all cases: PBM binding z-score (relative to random genomic background probes); higher = stronger binding; sequences stand for … in GC…GCGATTGACAGCGTAGAATGAAGG
[1] = tested on: PPARg:RXRa DBDmut IVT, anti-RXR (DBD mutation: RXRa K156A/R161A, NR concentration 270 nM, RXRa partner concentration 90 nM)
Summary of the method: (§1)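 Probes were double-stranded and carried 34-nt variable regions with direct-repeat seeds, single-nucleotide variants, half-site ablations and random human genomic background sequences, printed on custom Agilent 4×180K protein-binding microarrays. Arrays were incubated 1 h with ligand-free nuclear receptor dimers in PBS pH 7.4, 2% milk, 0.02% Triton X-100, 1 mM DTT, 0.2 mg/mL BSA and 0.4 mg/ml salmon testes DNA. Antibodies against each partner (one per run) detected binding, and scanned fluorescence was regression-normalized. Binding z-scores use the random background probes as reference.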

[2] = tested on: PPARg:RXRa IVT, anti-PPARg (NR concentration 270 nM, RXRa partner concentration 90 nM)
Summary of the method: as §1

[3] = tested on: PPARg DBDmut:RXRa IVT, anti-PPARg (DBD mutation: PPARg1 K132A/R137A, NR concentration 270 nM, RXRa partner concentration 90 nM)
Summary of the method: as §1

[4] = tested on: PPARg DBDmut IVT, anti-PPARg (DBD mutation: PPARg1 K132A/R137A, NR concentration 270 nM)
Summary of the method: as §1

[5] = tested on: PPARg homodimer (NR concentration 180 nM)
Summary of the method: as §1

[6] = tested on: PXR:RXRa (NR concentration 270 nM, RXRa partner concentration 90 nM)
Summary of the method: as §1

[7] = tested on: PXR homodimer (NR concentration 270 nM)
Summary of the method: as §1

[8] = tested on: RARa:RXR (NR concentration 270 nM, RXRa partner concentration 90 nM)
Summary of the method: as §1

[9] = tested on: RARa homodimer (NR concentration 270 nM)
Summary of the method: as §1

[10] = tested on: RARb:RXRa (NR concentration 270 nM, RXRa partner concentration 90 nM)
Summary of the method: as §1

Sequence | PBM binding z-score [1] | PBM binding z-score [2] | PBM binding z-score [3] | PBM binding z-score [4] | PBM binding z-score [5] | PBM binding z-score [6] | PBM binding z-score [7] | PBM binding z-score [8] | PBM binding z-score [9] | PBM binding z-score [10]
TCATATAGGTAAACAGGTGAGAGTCCGTAAGTTA | 4.89 | 4.22 | 0.855 | 1.05 | 0.708 | 0.6 | 0.674 | 0.689 | 1.25 | 0.677
TCTTGTAGATCAAGCCGGTTAAGAAAGCCTGAGT | 1.95 | 0.218 | -0.157 | -0.013 | 0.0807 | 0.392 | 0.0295 | 0.402 | -0.0189 | 0.123
CCGACTGGGGCAATGGTTACCATACTCAGTACGA | 3.21 | 3.14 | -0.545 | -0.357 | 0.166 | -0.648 | -0.201 | -0.309 | -0.393 | 0.161
CCTACTGGGCAATTCAGAGGTCATTGATCATATG | 1.37 | 1.97 | 0.00726 | -0.498 | 2.09 | 4.71 | 2.44 | 4.45 | 0.887 | 2.82
CAAACTAGGTCACGAAAGGTCAAGGTCGAATGAC | 8.73 | 9.06 | 5.16 | 2.59 | 5.42 | 6.88 | 3.03 | 7.71 | 3.81 | 5.62
AATACAGGGTCACTACGCCAGAGTAGGTACGAAT | 2.98 | 4.51 | 2.04 | 1.71 | 2.16 | 3.28 | 0.564 | 4.53 | 1.63 | 4.17
CGTCCAAGTTCAGAGAGGTCAGTGAATGCCGAGT | 0.453 | 0.71 | -0.268 | -0.219 | 4.09 | 6.4 | 13 | 3.9 | 1.51 | 4.09
CAAACTAGGTCACCGGAAGGTCAACGTCCGCATG | 8.78 | 8.78 | 2.66 | 1.2 | 6.53 | 5.79 | 1.29 | 7.37 | 2.46 | 5.38
CGAACTAGGTCAGAACATGACAGTGAAGGATGAT | 6.77 | 7.31 | 2.34 | 1.77 | 1.17 | 0.243 | -0.286 | 0.937 | 0.0136 | 2.58
CCGACTGGGGCAGAAAGGATACCATACCATCCGG | 0.646 | 0.728 | -0.578 | -1.57 | -0.142 | -0.951 | -0.394 | -1.06 | -0.437 | 0.0733
ACTATTAGTTGACTTAGGGAAACCGATACGACGC | 0.323 | 0.25 | 1.26 | 1.45 | 0.412 | -0.145 | 0.319 | 0.0911 | 0.75 | 0.0734
TCTAGCAGGCCAGAGGGTCACTCACGAGGTACGG | 0.776 | 0.783 | -0.376 | -1.19 | 1.31 | 1.51 | -0.605 | 2.52 | -0.397 | 2.25
CCTACTGGGCCACCAGGTCATTGATATCAACGTT | 4.8 | 6.19 | -0.327 | -0.298 | 1.02 | 1.73 | 0.656 | 1.75 | 0.342 | 1.98
TCTTGTAGATCAAGGGTTAAGAAAGCCGAAGCCT | 1.55 | 2.33 | 0.632 | -0.0594 | 1.12 | 0.471 | -0.23 | 1.06 | -0.354 | 0.694
CCGAGTAGGTTATGGGGCATTCCGGCAACGGTGA | 3.2 | 3.14 | 0.204 | -0.0547 | 0.995 | -0.218 | -0.17 | 0.0767 | 0.0897 | 0.966
AGAATGATGTTAAGATCAGGGAAACAGAATACAT | -0.786 | -0.128 | -0.544 | 0.266 | -0.958 | -0.441 | -0.00916 | -0.274 | 0.423 | -0.436
ACTTACGGGTTAACGAGGTTATAGCACGCGTATA | 1.74 | 2.15 | 0.886 | 1.18 | 1.01 | 2.88 | 0.801 | 2.6 | 0.88 | 1.69
TCATATAGGTAATACAGGTGAAAGGCGGCATCTA | 4.33 | 3.42 | 1.73 | 1.03 | 1.29 | 1.04 | 0.592 | 1.33 | 1.69 | 0.697
ATTTACGGGTCAACGAGGTTATAGCACGCGTATA | 3.42 | 4.88 | 2.57 | 2.5 | 2.8 | 5.6 | 4.18 | 5.97 | 1.69 | 4.48
GCGACTGGGGCATCAGTAGGTTACCATAACTTAA | 4.06 | 4.04 | -0.43 | -0.245 | 0.247 | 0.02 | -0.313 | 0.416 | -0.569 | 0.805
TCATATAGCTAAACAGGTGAAAGTCCGTAAGTTA | 1.46 | 0.758 | -0.631 | 0.119 | 0.0802 | 0.228 | -0.231 | 0.404 | 0.0178 | 0.215
ATCTCTAGGTGAAGATAGTTCAGTGAATGCAAAT | 4.18 | 4.44 | 0.653 | 1.5 | 0.717 | 1.58 | 0.667 | 0.801 | 0.811 | 1.29
TCTTGTAGATCAATAGAGGTTGAGAAAGTGCGCT | 1.55 | 0.494 | 0.467 | 0.307 | -0.399 | 1.01 | -0.0662 | 0.48 | -0.121 | -0.0211
ACAGACAGGTCAGTGAAGGTAACTCAGCTGGACG | 0.901 | 1.22 | -0.0695 | -0.218 | 0.397 | 1.57 | -0.149 | 1.78 | 0.123 | 3.51
TCATAGAGGTAAACAGGTGAAAGTCCGTAAGTTA | 2.54 | 2.16 | 0.176 | 0.0732 | 0.143 | 0.625 | -0.208 | 1.11 | 0.579 | 0.861
